{
  "source": "paper PMC4336329",
  "about": "(PLoS ONE, 2015)",
  "note": "Screen size: about 310,000 compounds; about 14,000 (4.5%) showed an effect of 50% or more. Effects have a minus sign here. The entries come from a sample that favours strong results as a whole.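 Also: peak tail current of the secondary pulse compared with the same well before compound.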",
  "data": [
    {"molecular_target": "human ether-à-go-go-related gene (hERG) potassium channel (human, UniProt Q12809)", "sequence (Q12809 whole entry, looked up)": "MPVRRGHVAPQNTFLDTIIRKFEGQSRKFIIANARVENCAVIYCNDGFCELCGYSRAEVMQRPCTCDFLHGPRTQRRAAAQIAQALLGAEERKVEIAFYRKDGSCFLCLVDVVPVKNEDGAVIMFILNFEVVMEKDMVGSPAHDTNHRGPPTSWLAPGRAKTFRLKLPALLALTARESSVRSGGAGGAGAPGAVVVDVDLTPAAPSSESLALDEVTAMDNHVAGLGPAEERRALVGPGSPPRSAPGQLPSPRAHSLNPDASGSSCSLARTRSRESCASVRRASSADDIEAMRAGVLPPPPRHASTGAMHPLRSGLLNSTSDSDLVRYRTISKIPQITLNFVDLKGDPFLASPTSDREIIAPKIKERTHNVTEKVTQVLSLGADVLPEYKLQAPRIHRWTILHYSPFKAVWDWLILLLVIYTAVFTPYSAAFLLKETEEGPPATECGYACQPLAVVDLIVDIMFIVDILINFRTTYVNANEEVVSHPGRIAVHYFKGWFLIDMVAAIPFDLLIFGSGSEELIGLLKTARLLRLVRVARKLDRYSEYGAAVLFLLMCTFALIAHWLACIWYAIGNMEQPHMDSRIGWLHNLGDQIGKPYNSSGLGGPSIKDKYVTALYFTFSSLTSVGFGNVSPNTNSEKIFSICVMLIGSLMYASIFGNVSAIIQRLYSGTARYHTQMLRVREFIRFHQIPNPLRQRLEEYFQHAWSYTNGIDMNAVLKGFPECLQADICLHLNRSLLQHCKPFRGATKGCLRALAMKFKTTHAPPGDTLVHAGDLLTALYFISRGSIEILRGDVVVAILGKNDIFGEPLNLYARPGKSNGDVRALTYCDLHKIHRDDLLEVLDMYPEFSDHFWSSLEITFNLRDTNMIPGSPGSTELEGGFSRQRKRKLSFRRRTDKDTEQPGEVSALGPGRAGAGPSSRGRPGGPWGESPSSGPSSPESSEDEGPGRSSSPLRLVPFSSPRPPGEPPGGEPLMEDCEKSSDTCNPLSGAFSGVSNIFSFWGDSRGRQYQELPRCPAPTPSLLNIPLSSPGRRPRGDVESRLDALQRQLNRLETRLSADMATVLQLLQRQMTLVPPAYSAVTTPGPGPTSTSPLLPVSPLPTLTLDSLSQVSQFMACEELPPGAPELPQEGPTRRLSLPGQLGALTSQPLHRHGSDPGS", "experiment": "primary screen, population patch clamp on CHO cells stably expressing hERG; higher = less effect of the substance", "units": {"hERG current change (%, negative = inhibition) at 10uM": "%"}, "values": [
      {"molecule": "CCc1ccc(NC(=O)C/C(C)=N/NC(=O)COc2ccc(C)cc2Br)cc1", "hERG current change (%, negative = inhibition) at 10uM": -30.5},
      {"molecule": "CCOc1cc(C(=S)N2CCN(C)CC2)ccc1OCC(=O)N1CCCC1", "hERG current change (%, negative = inhibition) at 10uM": 16},
      {"molecule": "O=C(NCCCN1CCCC1)c1ccc2c(c1)N(Cc1ccccc1)CCS2", "hERG current change (%, negative = inhibition) at 10uM": -69.6},
      {"molecule": "CC(=O)c1cccc(OCc2cc(C(=O)NC3CCN(Cc4ccccc4)CC3)no2)c1", "hERG current change (%, negative = inhibition) at 10uM": -62.9},
      {"molecule": "CC(C)OCCCn1c(=O)c2ccccc2n2c(CCC(=O)O)nnc12", "hERG current change (%, negative = inhibition) at 10uM": 29.3},
      {"molecule": "CCOc1ccccc1CN1CCCC(CNS(=O)(=O)c2ccc(OC)cc2)C1", "note": "(stereo not shown)", "hERG current change (%, negative = inhibition) at 10uM": -63.7},
      {"molecule": "Cc1ccccc1C1N(c2nccs2)C(=O)C2CCCN21", "note": "(stereo not shown)", "hERG current change (%, negative = inhibition) at 10uM": -62.5},
      {"molecule": "CCOC(=O)C1(CCCc2ccccc2)CCN(C(=O)CN2C(=O)CSC2=O)CC1", "hERG current change (%, negative = inhibition) at 10uM": -4.63},
      {"molecule": "CCCCN(C)C(=O)C1CCN(Cc2ccc(OCc3ccccc3)cc2)CC1.O=C(O)C(=O)O", "hERG current change (%, negative = inhibition) at 10uM": -73.4},
      {"molecule": "Cn1nc(C(F)(F)F)c(-c2ccccc2)c1NC(=O)c1ccco1", "hERG current change (%, negative = inhibition) at 10uM": -3.07},
      {"molecule": "CC1=C(C(=O)OC(C)(C)C)C(c2cccs2)NC(=O)N1", "note": "(stereo not shown)", "hERG current change (%, negative = inhibition) at 10uM": -0.0788},
      {"molecule": "COc1ccc(Cl)cc1NC(=O)CSc1nnc(CN2CCOCC2)n1-c1ccc(Cl)cc1", "hERG current change (%, negative = inhibition) at 10uM": -46.6},
      {"molecule": "O=C(/C=C/c1cccc([N+](=O)[O-])c1)N1CCN(C(=O)c2ccco2)CC1", "hERG current change (%, negative = inhibition) at 10uM": -64.8},
      {"molecule": "COc1ccc(NC(=O)CC2C(=O)N(c3ccccc3)C(=O)N2CCc2cccs2)cc1", "note": "(stereo not shown)", "hERG current change (%, negative = inhibition) at 10uM": -32.9},
      {"molecule": "O=C(NCCCN1CCCC1=O)c1ccc2c(=O)n(Cc3ccco3)c(=S)[nH]c2c1", "hERG current change (%, negative = inhibition) at 10uM": -17.8},
      {"molecule": "CC(C)OC(=O)CN1CCN(c2ccc(Cl)cc2)CC1", "hERG current change (%, negative = inhibition) at 10uM": 1.73},
      {"molecule": "CCN(CC)c1nc2ccccc2c(N)c1-c1ccccc1.O=C(O)C(=O)O", "hERG current change (%, negative = inhibition) at 10uM": -77},
      {"molecule": "CC(C)C(=O)Nc1nnc(Cc2c[nH]c3ccccc23)s1", "hERG current change (%, negative = inhibition) at 10uM": 28},
      {"molecule": "O=C(Cn1cnc2ccccc21)Nc1ccc(F)c(F)c1", "hERG current change (%, negative = inhibition) at 10uM": 8.41},
      {"molecule": "O=C(C1CC(=O)N(c2ccc(F)cc2)C1)N1CCN(c2ccc(F)cc2)CC1", "note": "(stereo not shown)", "hERG current change (%, negative = inhibition) at 10uM": -73.1},
      {"molecule": "Cc1ccc(S(=O)(=O)N(CCCO)Cc2cc3c(C)ccc(C)c3[nH]c2=O)cc1", "hERG current change (%, negative = inhibition) at 10uM": -45.9},
      {"molecule": "Cl.c1ccc(Nc2c3c(nc4ccccc24)CCC3)cc1", "hERG current change (%, negative = inhibition) at 10uM": -76.2},
      {"molecule": "CC(C)CCNC(=O)CCc1nnc2n(CCCOC(C)C)c(=O)c3ccccc3n12", "hERG current change (%, negative = inhibition) at 10uM": -26.7},
      {"molecule": "C=CCOc1c(CNc2ccc3[nH]c(=O)[nH]c3c2)cccc1OC", "hERG current change (%, negative = inhibition) at 10uM": 10.1},
      {"molecule": "Cc1ccc(-c2cc(C(=O)NCC3CCCO3)c3ccccc3n2)cc1C", "note": "(stereo not shown)", "hERG current change (%, negative = inhibition) at 10uM": 12.1},
      {"molecule": "O=C(Cc1ccccc1)Nc1cccc(N2C(=O)C=CC2=O)c1", "hERG current change (%, negative = inhibition) at 10uM": -4.45},
      {"molecule": "CCc1ccc(CNCCc2c[nH]c3ccccc23)cc1.O=C(O)C(=O)O", "hERG current change (%, negative = inhibition) at 10uM": -40.9},
      {"molecule": "Cc1cccc(NC(=O)COc2coc(CN3CCc4ccccc4C3)cc2=O)c1", "hERG current change (%, negative = inhibition) at 10uM": -8.19},
      {"molecule": "CCCCCC(=O)Nc1ccc(N2CCN(C(=O)CCC)CC2)cc1", "hERG current change (%, negative = inhibition) at 10uM": -32.8},
      {"molecule": "COc1ccc(N2CCN(C(=O)COc3ccc4c(C)cc(=O)oc4c3C)CC2)cc1", "hERG current change (%, negative = inhibition) at 10uM": 20.6},
      {"molecule": "O=C(NCCCNc1ccc(C(F)(F)F)cc1[N+](=O)[O-])c1cc(F)c(F)cc1Cl", "hERG current change (%, negative = inhibition) at 10uM": -15.7},
      {"molecule": "Cc1cc(C)cc(NC(=O)CN2C(=O)C3CC=CCC3C2=O)c1", "note": "(stereo not shown)", "hERG current change (%, negative = inhibition) at 10uM": 4.39},
      {"molecule": "COc1ccc(NC(=O)c2coc3ccccc23)cc1OC", "hERG current change (%, negative = inhibition) at 10uM": 6.21},
      {"molecule": "CC(=O)NC12CC3CC(C1)CC(C(=O)N1CCN(S(=O)(=O)c4ccccc4[N+](=O)[O-])CC1)(C3)C2", "hERG current change (%, negative = inhibition) at 10uM": -20.8},
      {"molecule": "CCOC(=O)c1ccc2c(c1)nc(-c1ccc(F)cc1)c1nccn12", "hERG current change (%, negative = inhibition) at 10uM": 5.55},
      {"molecule": "COc1cccc(C=NCC(C)N=Cc2cccc(OC)c2O)c1O", "note": "(stereo not shown)", "hERG current change (%, negative = inhibition) at 10uM": 3.33},
      {"molecule": "Cc1cc(C)n(CC(=O)NNC(=O)C2CC(=O)N(Cc3ccccc3Cl)C2)n1", "note": "(stereo not shown)", "hERG current change (%, negative = inhibition) at 10uM": 1.16},
      {"molecule": "COc1ccc(C(=O)Nc2ccc(Cl)cc2C(=O)NCCN2CCOCC2)cc1", "hERG current change (%, negative = inhibition) at 10uM": -12.3},
      {"molecule": "CCc1ccc(NC(=O)CSc2nc(=O)n(CCCN3CCOCC3)c3c2CCC3)cc1", "hERG current change (%, negative = inhibition) at 10uM": -40},
      {"molecule": "O=C(NCc1ccc(Cl)cc1Cl)Nc1ccccc1", "hERG current change (%, negative = inhibition) at 10uM": 2.75},
      {"molecule": "CCCCOc1ccc(NC(=O)CN2CCN(Cc3ccccc3)CC2)cc1", "hERG current change (%, negative = inhibition) at 10uM": -49.4},
      {"molecule": "CCN1C(=O)C(CC(=O)Nc2ccc(OC)cc2)N(CCc2ccc(F)cc2)C1=S", "note": "(stereo not shown)", "hERG current change (%, negative = inhibition) at 10uM": -6.48},
      {"molecule": "COc1ccc(OC)c(N(CC(=O)Nc2ccc3c(c2)OCCO3)S(C)(=O)=O)c1", "hERG current change (%, negative = inhibition) at 10uM": 9.64},
      {"molecule": "C#CCN(Cc1ccco1)C(=O)c1ccc(OC2CCN(Cc3ccccn3)CC2)cc1", "hERG current change (%, negative = inhibition) at 10uM": -66.9},
      {"molecule": "CCCCCN(C(=O)CCC(=O)OCc1ccc(Cl)cc1Cl)c1c(N)n(CCCC)c(=O)[nH]c1=O", "hERG current change (%, negative = inhibition) at 10uM": -50.1},
      {"molecule": "Cc1ccnc(NS(=O)(=O)c2ccc(NS(=O)(=O)Cc3ccccc3)cc2)n1", "hERG current change (%, negative = inhibition) at 10uM": 9.43},
      {"molecule": "COc1ccc(NC2c3ccccc3C(=O)N2Cc2ccc3c(c2)OCO3)cc1", "note": "(stereo not shown)", "hERG current change (%, negative = inhibition) at 10uM": -17.7},
      {"molecule": "CC(=O)Nc1ccc2c(c1)C(=O)N(c1cccc3ccccc13)C2=O", "hERG current change (%, negative = inhibition) at 10uM": -9.32},
      {"molecule": "COC(=O)c1cc(S(=O)(=O)NCC2CCN(CCc3cccs3)CC2)cn1C", "hERG current change (%, negative = inhibition) at 10uM": -49.6},
      {"molecule": "O=C(O)C(=O)O.c1ccc(-c2ccccc2OCCOCCN2CCNCC2)cc1", "hERG current change (%, negative = inhibition) at 10uM": 2.27},
      {"molecule": "O=C(Cn1c(=O)c2cccn2c2ccc(F)cc21)NCCCN1CCN(c2ccccc2F)CC1", "hERG current change (%, negative = inhibition) at 10uM": -50.5},
      {"molecule": "O=C(NCCc1c[nH]c2ccccc12)/C(=C\\c1cccnc1)NC(=O)c1ccccc1F", "hERG current change (%, negative = inhibition) at 10uM": -58.5},
      {"molecule": "CCOC(=O)Nc1ccc2c(c1)N(C(=O)CCN(C)C)c1ccccc1CC2", "hERG current change (%, negative = inhibition) at 10uM": -40.7},
      {"molecule": "COc1ccc(/C(O)=C2/C(=O)C(=O)N(CCN(C)C)C2c2ccc(F)cc2)cc1Cl", "note": "(stereo not shown)", "hERG current change (%, negative = inhibition) at 10uM": 13.8},
      {"molecule": "COc1ccc(CCN(C)C(=O)c2cc(-c3ccccc3)nc3ccccc23)cc1OC", "hERG current change (%, negative = inhibition) at 10uM": -4.79},
      {"molecule": "CC1(c2nnc(Cc3ccccc3)o2)CC(c2cccc(F)c2)=NO1", "note": "(stereo not shown)", "hERG current change (%, negative = inhibition) at 10uM": -3.35},
      {"molecule": "COc1ccccc1N1CCN(C(=O)c2ccc(-c3ccc(Cl)cc3)o2)CC1", "hERG current change (%, negative = inhibition) at 10uM": -7.22},
      {"molecule": "CCN1CCN(C(CNS(=O)(=O)c2ccccc2)c2cccnc2)CC1", "note": "(stereo not shown)", "hERG current change (%, negative = inhibition) at 10uM": -39.2}
    ]}
  ]
}
